Assay outcomes (PubChem BioAssay)
L3MBTL1 block: L3MBTL1 (human) inhibition | Q9Y468 | AlphaScreen L3MBTL1–H3K9me1 peptide binding | Potency, µM (highest dose often 57.1 µM), for inactives: top-dose activity, negative = inhibition, hits mostly inhibitors | 230,000 compounds, 0.66% hits; further: on the % scale 0 is the no-effect control and ±100 the full control effect; nearly all actives have a fitted effect of over 60% in size
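AlphaScreen assay: L3MBTL1 (50 nM final) was preincubated 30 min at room temperature with biotinylated H3(1-15)K9me1 peptide (75 nM final), then 30 min with library compounds; streptavidin donor and nickel chelate acceptor beads (10 ug/mL final) added, 30 min dark.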
BAZ2B inh: inhibitors of human BAZ2B bromodomain; Q9UIF8; AlphaScreen BAZ2B-H3K14Ac peptide displacement; Potency, µM (doses to about 114 µM), inactives show top-dose activity change, negative = inhibition, actives largely listed as inhibitors; 360,000 compounds, 4.4% hits; AID 504333; further: on the % scale 0 is the no-effect control and ±100 the full control effect; nearly all actives have a fitted effect of over 60% in size
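Compounds, titrated to a top concentration of 110 uM, were incubated 30 min at room temperature with preformed BAZ2B/acetyl-K14 H3 peptide complex (50 nM each). Proximity signal was measured by AlphaScreen after 20 min with beads.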
HP1b binding inh: blocks HP1-beta chromodomain binding to methylated histone tails | 390,000 compounds, 0.56% hits | Potency, µM (top dose mostly 114 µM), inactives show top-dose activity change, negative = inhibition, hits mostly inhibitors | AlphaScreen HP1-beta / biotin-H3K9me3 peptide binding | P83916; further: nearly all actives have a fitted effect of over 70% in size
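HP1-beta protein (50 nM final) preincubated 30 min at room temperature with biotinylated H3(1-18)K9me3 peptide (50 nM) in PBS pH 7.4, 0.01% Tween-20, then compound added for 30 min. AlphaScreen streptavidin donor/nickel chelate acceptor beads (10 ug/mL final), 30 min dark, luminescence read.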
JMJD2A Tudor inh: JMJD2A Tudor domain (human) inhibition. 390,000 compounds, 4.4% hits. AlphaScreen JMJD2A-Tudor / H3K4me3 peptide binding. AID 504339. Potency, µM (titrated, usually from 114 µM), inactives show at the highest dose activity change, negative = inhibition, usual class: inhibitors. O75164; further: on the % scale 0 is the no-effect control and ±100 the full control effect; nearly all actives have a fitted effect of over 50% in size
Sfp PPTase inh: Sfp phosphopantetheinyl transferase inhibition; Q9F4F7; Biochemical Sfp PPTase activity, qHTS; Potency, µM, without a hit: largest response in the series, negative = inhibition, usual class: inhibitors; 310,000 compounds, 3.5% hits;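 further: the enzyme is Sfp with the accession as filed and its product quenches rhodamine fluorescence; 0% = enzyme reaction without inhibitor and -100% = no enzyme wells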
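Reaction rates are the 30-min fluorescence difference (ex 525, em 598 nm) in wells containing 15 nM Sfp, 5 uM rhodamine-CoA and 12.5 uM BHQ-2-YbbR at pH 7.6 with 10 mM MgCl2.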
G9a block: G9a (human) methyltransferase inhibition; Q96KQ7; G9a H3K9 monomethylation, AlphaScreen, 2 h; Potency, µM (highest dose often 102 µM), inactives show at the highest dose activity, negative = inhibition, hits mostly inhibitors; 350,000 compounds, 8.8% hits; AID 504332; further: on the % scale 0 is the no-effect control and ±100 the full control effect; nearly all actives have a fitted effect of over 75% in size
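AlphaScreen read-out: biotin-H3K9 peptide (500 nM) methylation by 20 nM enzyme with 20 uM SAM, 2 h at room temperature after 15 min compound preincubation; anti-monomethyl H3K9 antibody plus donor/acceptor beads, 10 min dark.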
Active calls of the source: *; ? = inconclusive; / = not tested or not shown; [ ] = another dose, or the depositor's remark. Hits are enriched below; roughly 12% of the tested compounds scored in any of these assays. The call rests on the fitted dose curve; in most records, active means well fitted curve in the direction sought with a large enough effect; inconclusive means small, poorly fitted or top-dose-only effect, or another doubt; inactive means no such curve, though single readings can be large; an effect the other way counts as inactive or inconclusive. Potency means the concentration at half of the fitted maximal effect.

SMILES	L3MBTL1 block	BAZ2B inh	HP1b binding inh	JMJD2A Tudor inh	Sfp PPTase inh	G9a block
O=S(=O)(c1ccc(NC(=S)NCc2ccco2)cc1)N1CCCCC1	-18%	-38%	-7%	-31%	9%	56µM*
COc1cccc(C2=CC(c3cccc(OC)c3OC)n3nnnc3N2)c1 (stereo not given)	?	-5%	54%	-12%	?	10µM*
Cc1ccc(-c2noc(-c3ccccc3NC(=O)C3CC(=O)N(c4ccc(C)cc4)C3)n2)cc1 (stereo not given)	/	0%	25%	-20%	/	5%[59 µM]
O=C(Cn1c(=O)oc2cc(S(=O)(=O)NC3CCCC3)ccc21)Nc1ccc(F)c(F)c1	/	-2%	40%	6%	/	12%[59 µM]
Cc1nonc1NC(=O)CSc1cn[nH]n1	/	-19%	18%	-8%	8%	50µM*
O=C1CCN(C(=O)c2ccc(Cl)cc2)N1	-18%	56µM*	9%	89µM*	?	13µM*
Cc1cc(C)c(C#N)c(SCC(=O)c2ccccc2)n1	27%	-4%	148%	16%	-10%	/
COc1ccc2nc(N3CCN(C(=O)CS(=O)(=O)c4ccc(C)cc4)CC3)sc2c1	/	-14%	3%	-17%	/	-6%[59 µM]
C=CCSC1=C(C#N)C(c2cccc(OC)c2)CC(=O)N1 (stereo not given)	3%	5%	-6%	-8%	35µM*	45µM*
COc1ccccc1-c1cncnc1NCc1cccs1	/	/	/	/	0%	11%[0.501 µM]
Cc1cc(C)c(Cn2c(=O)n(Cc3ccccc3)c(=O)c3c(C)c(C)sc32)c(C)c1	/	-2%	40%	-1%	/	4%[59 µM]
Cc1c(Cl)cccc1NC(=O)CCN1C(=O)NC(C)(C)C1=O	-4%	-5%	49%	2%	/	50µM*
Cc1cc(NC(=O)C(C)SCC(=O)N(C)Cc2c(F)cccc2Cl)no1 (stereo not given)	-2%	/	20%[57 µM]	-10%	/	/
[O-]/C(=C(\C(=S)Nc1ccc(SC(F)F)cc1)[n+]1ccccc1)c1cc(Cl)ccc1Cl	/	?	-18%	?	7%	35µM*
O=C(O)c1ccc(COc2ccc(/C=N/NC(=O)c3cccs3)cc2)cc1	3%	-29%	3%	-24%	8%	10µM*
Cc1ccc(Cl)cc1NC(=O)C1CCCN(S(=O)(=O)c2cccc3cccnc23)C1 (stereo not given)	/	-8%	13%	-22%	/	-6%[59 µM]
COc1cc(S(=O)(=O)N(Cc2cccc(OC)c2OC)CC2CCCO2)ccc1-n1cnnn1 (stereo not given)	/	-39%	29%	-22%	14%	50µM*
O=C(C=C1CCN(c2ncc(C(F)(F)F)cc2Cl)CC1)NNC(=O)Nc1ccc(Cl)cc1	0%	4%	21%	-3%	6%	-4%
Cc1cc(=O)[nH]c(/N=C(\N)Nc2ccc3c(c2)OCCO3)n1	?	-24%	-18%	-8%	-16%	22µM*
